Assay results as given in ChEMBL document CHEMBL3433997, “St. Jude Leishmania screening dataset” (2016).

Legend:
Format in all cases: functional
[1] = molecular target: Solute carrier family 2, facilitated glucose transporter member 1 (Homo sapiens) (UniProt P11166); experiment: ST_JUDE_LEISH: Cytotoxicity at 2uM final concentration against transgenic Leishmania Mexicana promastigotes LmGLUT1 that are glucose transport deficient and complemented with the human glucose transporter GLUT1. Activity is measured by DNA content using SYBR green in vitro
Chain of Solute carrier family 2, facilitated glucose transporter member 1 (Homo sapiens) (P11166 whole entry): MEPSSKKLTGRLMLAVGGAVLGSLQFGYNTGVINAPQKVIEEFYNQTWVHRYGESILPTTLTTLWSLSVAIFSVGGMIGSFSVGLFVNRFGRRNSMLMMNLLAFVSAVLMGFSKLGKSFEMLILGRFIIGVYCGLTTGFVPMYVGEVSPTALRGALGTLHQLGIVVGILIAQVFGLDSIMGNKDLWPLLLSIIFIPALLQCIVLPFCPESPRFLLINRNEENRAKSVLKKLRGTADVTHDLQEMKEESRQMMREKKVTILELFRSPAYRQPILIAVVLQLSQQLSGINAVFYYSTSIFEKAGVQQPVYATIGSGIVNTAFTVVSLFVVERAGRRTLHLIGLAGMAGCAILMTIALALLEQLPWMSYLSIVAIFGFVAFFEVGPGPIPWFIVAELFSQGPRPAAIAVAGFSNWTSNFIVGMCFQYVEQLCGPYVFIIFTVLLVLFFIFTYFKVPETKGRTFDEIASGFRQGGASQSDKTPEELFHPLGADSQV

[2] = molecular target: Hexose transporter 1 (Plasmodium falciparum) (UniProt O97467); experiment: ST_JUDE_LEISH: Cytotoxicity at 2uM final concentration against transgenic Leishmania Mexicana promastigotes LmPfHT that are glucose transport deficient and complemented with the Plasmodium falciparum hexose transporter. Activity is measured by DNA content using SYBR green in vitro
[3] = molecular target: Glucose transporter (Leishmania mexicana) (UniProt O61059); experiment: ST_JUDE_LEISH: Cytotoxicity at 2uM final concentration against transgenic Leishmania Mexicana promastigotes LmGT2 that are glucose transport deficient and complemented with the L. Mexicana glucose transporter 2. Activity is measured by DNA content using SYBR green in vitro

SMILES | inhibition [1] | inhibition [2] | inhibition [3]
OCCN1CCN(C2Cc3ccc(F)cc3Sc3ccc(Cl)cc32)CC1 (configuration not stated) | 0.59% | -3.09% | 0.59%
CC(=O)Nc1cccc(CNCc2ccc(-c3cnc(N4CCCC(c5ccccc5)C4)nc3)cc2)c1 (configuration not stated) | 4.23% | 2.57% | 2.2%
Cc1cc(Nc2ccc3ccccc3c2)n2ncnc2n1 | -0.63% | -3.58% | -1.18%
c1ccc(CN2CCC(NCc3ccc(-c4ccc(CNC5CCCC5)cc4)cc3)CC2)cc1 | 1.73% | 1.09% | 0.48%
CC(=O)Nc1ccc(NC(=O)c2cc(-c3cc(Cl)ccc3O)n[nH]2)cc1 | -0.41% | -0.51% | 2.29%
COc1ccccc1C1CCN(C2CCC(NC(=O)/C=C/c3cccc(Cl)c3F)CC2)CC1 (configuration not stated) | 10.5% | 1.32% | 3.14%
CCCCCC(C)N/C(=N/c1ccccc1Br)Nc1ccc(C#N)cc1O (configuration not stated) | 2.35% | 1.33% | 0.92%
Nc1nc(N)c2c(Cc3ccc(Br)cc3)cccc2n1 | 2.61% | 4.39% | 3.75%
COC(=O)c1cccc(CNCc2ccc(-c3cccc(-c4nc5cccc(C)c5[nH]4)c3)cc2)c1 | -0.37% | -1.65% | -2.21%
CCCNCCc1ccc(NS(=O)(=O)c2cccc(-c3ccc(Cl)cc3)c2)cc1 | 1.93% | 0.61% | 1.01%
O=C(NC12CC3CC(CC(C3)C1)C2)C(=O)c1c[nH]c2ccccc12 | 3.4% | 3.09% | 1.4%
COCCNC(=O)c1ccc(OC2CCN(CC(C)=Cc3ccccc3)CC2)c(Cl)c1 | 2.65% | 3.32% | 1.03%
O=C(/C=C/c1ccc(Cl)c(Cl)c1)NCCCCCN1CCN(C(=O)Nc2ccc(Cl)c(C(F)(F)F)c2)CC1 | 2.17% | 0.61% | -1.28%
CCc1cn2c3c(cc(C(=O)N[C@@H](Cc4ccccc4)[C@H](O)CNC4CCCCC4)cc13)N(CC)S(=O)(=O)CC2 | -0.63% | 0.33% | -3.68%
CCNc1cc(C)nc(Nc2ccc(NC(=O)c3ccccc3)cc2)n1 | 6.94% | 4.8% | 3.79%
Fc1ccc(CNc2ccc3ncc(-c4cccnc4)n3n2)cc1 | 2.61% | 2.21% | 0.67%
COc1ccc2nccc([C@@H](O)CN3CCC(NCc4nc5cc(F)ccc5o4)CC3)c2c1 | 8.07% | 6.24% | 1.01%

SMILES | inhibition [1] | inhibition [2] | inhibition [3]
CO/C(=C\C=C\c1cc2cc(Cl)c(Cl)cc2[nH]1)C(=O)NCCCN(C)CCN(C)c1ccccc1 | 4.46% | 3% | 1.47%
O=C(c1ccc(-c2ccc(-c3nc4cc(C(F)(F)F)ccc4[nH]3)s2)cc1)N1CCN(CCc2ccccc2)CC1 | 5.29% | 3.93% | 4.62%
CN(CCCCCN1CCC(NC(=O)Nc2ccc(Oc3ccccc3)cc2)C1)C(=O)/C=C/c1ccc(Cl)c(Cl)c1 (configuration not stated) | 0% | 6.7% | -1.12%
CCOc1ccc2c(=NN=Cc3c4ccccc4cc4ccccc34)cc(C)[nH]c2c1 | 2.42% | 1.13% | 3.35%
COCCCNC(=O)C1CCN(C(c2ccc(Cl)cc2)c2ccc(Cl)cc2)CC1 | 2.3% | 3.44% | 4.61%
CCc1ccc(CN2CCC(CNC(=O)c3cc(-c4cccc(Cl)c4)cs3)C2)cc1 (configuration not stated) | -0.66% | -0.84% | -4.94%
Cc1cccc2nc(-c3cccc(-c4cccc(CN5CCN(c6ccncc6)CC5)c4)c3)[nH]c12 | 1.34% | 0.76% | 0.37%
O=S(=O)(NCCN1CCCC1)c1ccc(-c2cccc(CNCCc3cccs3)c2)s1 | 0.02% | 2.28% | 3.42%
N=C(N)Nc1ccc(OCCCCCOc2ccc(NC(=N)N)cc2Br)c(Br)c1 | 4.63% | 1.79% | 0.79%
COc1cccc(NC(=O)Nc2ccc(Nc3nc(C)cc(N4CCCC4)n3)cc2)c1 | 1.91% | 1.07% | 1.4%
CC1Cc2ccccc2N1S(=O)(=O)c1cc(OCC(F)(F)F)ccc1OCC(F)(F)F (configuration not stated) | 4.69% | 3.54% | 3.67%
O=C(NC1CC1)c1cnc(N2CCC(COc3cccc(F)c3)CC2)c(Cl)c1 | 1.83% | 2.54% | 0.22%
CCCNC(=O)c1ccnc(-c2ccc(CNC3Cc4ccccc4C3)cc2)c1 | 1.45% | 1.35% | -0.22%
Oc1ccc(Nc2nc(NCC3CCCO3)c3ccccc3n2)cc1 (configuration not stated) | 7.56% | 6.25% | 1.86%
C=CCc1cc(SC)ccc1Oc1ccc(N)cc1 | 1.84% | 2.06% | 1.08%
Cc1[nH]c(C)c(-c2ccc(OCCCc3ccccn3)cc2)c(=O)c1Br | 8.98% | 6.12% | 8.48%
COc1ccc(/N=[N+](\[O-])c2ccccc2/[N+]([O-])=N/c2ccc(OC)cc2)cc1 | 1.29% | 1.73% | 1.68%
